This is part of a sample that, as a whole, favours compounds with a hit. Of some 79,000 tested, about 15% had one in any assay. Values without a mark were called inactive. Activity calls are given as the source filed them. No stated cut-off is given here; in the data, active means growth inhibition above about 70%; inactive means the rest. Where a SMILES comes first, the peptide text is derived from it. The star is where a group is joined. Trt = c1ccc(C(c2ccccc2)(c2ccccc2)*)cc1; Cbz = O=C(OCc1ccccc1)*
What was measured:
[1] = NCI Yeast Anticancer Drug Screen. Data for the rad50 strain (AID 155);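 further: 0% = growth of vehicle-only cultures of the same strain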; conditions: S. cerevisiae rad50 strain growth inhibition; at 50.0 µM; hits give high values
How it was run: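 Growth of the mutant yeast was measured after compound exposure and referenced to vehicle-treated cultures.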

[2] = NCI Yeast Anticancer Drug Screen. Data for the mec2-1 strain (AID 157); conditions: S. cerevisiae mec2-1 strain, at 50.0 µM, hits give high values
How it was run: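 Using mec2-1 yeast: add compound, measure growth, express inhibition versus vehicle-treated cultures.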

[3] = NCI Yeast Anticancer Drug Screen. Data for the sgs1 mgt1 strain (AID 161);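 further: 0% = growth of cultures given vehicle only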; conditions: S. cerevisiae sgs1 mgt1 strain, at 50.0 µM, hits give high values
How it was run: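 Percent growth inhibition was derived by comparing compound-exposed mutant yeast with vehicle-exposed cultures. The strain carries alterations in DNA damage repair.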

[4] = NCI Yeast Anticancer Drug Screen. Data for the cln2 rad14 strain (AID 165);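 further: 0% = growth equal to vehicle treated cultures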; conditions: S. cerevisiae cln2 rad14 strain, at 50.0 µM, hits give high values
How it was run: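 Yeast strain cln2 rad14, bearing defects in cell cycle control and DNA repair, serves as the test system; values reflect growth inhibition compared with vehicle.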

[5] = NCI Yeast Anticancer Drug Screen. Data for the bub3 strain (AID 167); conditions: S. cerevisiae bub3 mutant strain, at 50.0 µM, hits give high values
How it was run: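 Whole-cell yeast assay. The mutant strain was incubated with compounds, and growth inhibition was determined by comparison with vehicle-treated cells.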

[6] = NCI Yeast Anticancer Drug Screen. Data for the mlh1 rad18 strain (AID 175); conditions: S. cerevisiae mlh1 rad18 strain growth inhibition; at 50.0 µM; hits give high values
How it was run: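 Steps: expose repair-defective yeast to compound; measure growth; express inhibition against vehicle-treated controls.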

SMILES | growth inhibition [1] | growth inhibition [2] | growth inhibition [3] | growth inhibition [4] | growth inhibition [5] | growth inhibition [6]
COc1ccccc1/C=C/C(=O)c1ccccc(=O)c1O | -9% | -5.05% | -4.35% | -23.4% | -1.05% | -11.2%
Cc1nnc(N)c(C#N)c1C | -8.45% | 2.3% | 16.6% | -56.9% | 4.45% | -1.85%
CC(=O)OCC(=O)[C@@]1(O)CC[C@H]2[C@@H]3C[C@H](C)C4=CC(=O)C=C[C@]4(C)[C@@]3(Br)[C@@H](O)C[C@@]21C | 30.9% | 7.75% | 38.3% | 35.9% | 1.35% | -9.1%
O=C(NCCCCCCNC(=O)Nc1cccc(C(F)(F)F)c1)Nc1cccc(C(F)(F)F)c1 | -9.65% | -13.7% | -4.05% | -19.1% | 2.4% | 8.8%
Cc1ccc2cccc(N)c2n1 | 21.4% | -0.15% | -8% | -33.5% | 18% | 7.2%
CCOC(=O)c1ccc(CSc2ccc(OC)cc2)cc1 | 86.9% (active) | 75.7% (active) | 86.4% (active) | 76.5% (active) | 80.5% (active) | 78.6% (active)
O=C(NCCCl)NC(C1CC1)C1CC1 | 13.1% | -2.9% | 6.45% | -58.1% | 13.4% | -3.95%
O=C(CCn1[nH]c(=O)c(Cl)c(Cl)c1=O)NOCCCc1ccccc1 | 0.3% | -21.7% | -8.5% | -7.95% | 4.3% | -11.6%
CC1NC(=O)C2Cc3ccc(O)c(c3)Oc3cccc(c3)C(O)C(C(=O)N2C)N(C)C(=O)C(C)NC(=O)C(Cc2ccc(O)c(O)c2)N(C)C(=O)C(C)NC1=O (configuration not stated) | 6.75% | -19.3% | 6.6% | 6.15% | 10.7% | 6.55%
C=C(C)CC1(C)C(=O)CCC1O (configuration not stated) | -13.7% | -15.8% | 3.9% | -30.8% | 6.1% | 6.25%
O=C(/C=C/c1ccccc1)Sc1ccccc1 | -2% | -7.6% | 13.2% | -1.75% | -8.1% | 1.65%
CN[C@H]1CC[C@]23C[C@]24CC[C@]2(C)[C@@H]([C@H](C)N(C)C)CC[C@@]2(C)[C@@H]4CC[C@H]3C1(C)C | 1.3% | -4.65% | 9.2% | 6.35% | 8.25% | -63.8%
CC(C)(C)OC(=O)Cc1c[nH]c2ccccc12 | -38.2% | -27.1% | -9.45% | -19.1% | -27.6% | -41.1%
O=c1[nH]c2nc3ccccc3c(=O)n2/c1=C/c1cccs1 | 28.9% | 2.2% | 4.4% | 20.6% | 14.3% | -15.8%
CCCCOC1NC(=O)Oc2ccccc21 (configuration not stated) | -9.35% | 4% | -3.15% | -28.5% | -4.95% | 15.1%
COc1ccc(C(O)CNC(=O)c2ccccc2)cc1 (configuration not stated) | 11.7% | -4.4% | 12.5% | -7.2% | -2.15% | -60%
O=C(Nc1cc(Cl)c(Oc2ccc(Cl)cc2)cc1S(=O)(=O)O)Nc1cccc(Cl)c1Cl | 99% (active) | 99.5% (active) | 99.6% (active) | 98.2% (active) | 98.7% (active) | 99.4% (active)
COC(=O)C(CO)NC(=O)C(CSC(c1ccccc1)(c1ccccc1)c1ccccc1)NC(=O)OCc1ccccc1 (configuration not stated) (Cbz-Cys(Trt)-Ser-OMe; configuration not given here) | 76.2% (active) | 68.7% | 78.8% (active) | 78% (active) | 67.2% | 84.2% (active)
O=C(O)/C=C/C(=O)Nc1ccc2c(c1)C(O)c1ccccc1-2 (configuration not stated) | -56.4% | -12.9% | -1.9% | -45.7% | -7.2% | -4.55%

SMILES | growth inhibition [1] | growth inhibition [2] | growth inhibition [3] | growth inhibition [4] | growth inhibition [5] | growth inhibition [6]
Cc1ccc(S(=O)(=O)/C=C(\I)c2ccc([N+](=O)[O-])cc2)cc1 | 98.8% (active) | 99.2% (active) | 99.3% (active) | 98.8% (active) | 98.9% (active) | 99.1% (active)
C[N+]1(C)CC=C(N2CCOCC2)CC1 | -27.6% | -25.1% | -18.8% | -30% | -12.9% | -14.4%
CC(C)=C1C=C(C(C)(C)C)C(=O)C(C(C)(C)C)=C1 | 29.9% | -5.9% | -1.8% | 17.4% | 9.15% | 28.4%
CN1Cc2ccccc2C1 | 0.75% | -3.5% | 1.7% | 10.4% | 17.4% | 5.55%
O=C(O)c1oc2cccc3c2c1CCC3 | -3.6% | 1.3% | 5.4% | -10.3% | -1.35% | -4.2%
O=[N+]([O-])c1cc(Br)ccc1P(=O)(O)O | 9.25% | 8.8% | -1.25% | 7.85% | 16.9% | -4.95%
CC1(C(=O)O)CCCN1 (configuration not stated) | 9.35% | -7.6% | -20.6% | 15.4% | -0.95% | -9%
COC(=O)[C@@H]1CON(Cc2ccccc2)C1CC1(C)OCCO1 (some centres not stated) | 0.85% | -7.3% | 23.8% | 0.6% | 7.35% | 8.45%
Cc1ccc(O)c(C)n1 | 4.2% | 14% | 0.15% | 7% | -0.2% | -2.9%
CCCCCCCCCCOC1C(C(C)OCCCN(C)C)OC2OC3(CCCCC3)OC21 (configuration not stated) | 91.8% (active) | 93.3% (active) | 40.7% | 16.1% | -31.6% | 86.2% (active)
O=C(O)C1OC1(c1ccccc1Cl)c1ccccc1Cl (configuration not stated) | 7.3% | -13.2% | 7.8% | 1.55% | -3.3% | 9.55%
COc1ccc(/C(=N/NC(=O)NN)C(c2ccc(OC)cc2)C2(O)CNc3c(Cl)cc(Cl)cc32)cc1 (configuration not stated) | 1.75% | 14.4% | -9.15% | -16.4% | 16.4% | 12.7%
CCCCCCC(=O)OC[n+]1ccc2c(C)c3[nH]c4ccc(OC)cc4c3c(C)c2c1 | 87% (active) | 91.2% (active) | 89.8% (active) | 88.7% (active) | 86% (active) | 91.1% (active)
CC1=NN(C(=O)Cc2ccccc2)C(=O)/C1=C\c1ccc([N+](=O)[O-])cc1 | -38.2% | -41.5% | -52.4% | -26.4% | -55% | -55.8%
N#Cc1[nH]c(=S)[nH]c1N | 4.1% | -7.85% | 2.6% | 6.05% | 11.8% | -40.8%
CCCCS(=O)CC(CO)NC(=O)/C=C/c1c(C)[nH]c(=O)[nH]c1=O (configuration not stated) | 12.9% | 22.8% | 12.8% | 22.1% | -3.25% | 33.9%
Cc1c(-c2nc(N)nc(C3CC3)c2C)nc(N)nc1C1CC1 | 4.55% | -9.1% | -12.7% | -11.7% | -26.8% | -7.35%
CCOC(=O)C(O)(C#CC(C)C)C1CCCC1 (configuration not stated) | -15% | 13% | -4.65% | 5% | -6.4% | -6.65%
